Sampled rows, rich in hits. Any-hit rate of the full collection: about 2.4%.
D2 antagonist: HTS Assay for Allosteric Antagonists of the Human D2 Dopamine Receptor: Primary Screen for Antagonists | inhibition, % at 10 µM | hit rate 2% among 340,000 | AID 485344, 2010 | HEK293 TREx D2 cells, calcium flux, dopamine EC80; in the data active means inhibition above about 30%; inactive means below that, where a call was filed; further: 0% is about no effect
Target sequence (P14416 whole entry, looked up): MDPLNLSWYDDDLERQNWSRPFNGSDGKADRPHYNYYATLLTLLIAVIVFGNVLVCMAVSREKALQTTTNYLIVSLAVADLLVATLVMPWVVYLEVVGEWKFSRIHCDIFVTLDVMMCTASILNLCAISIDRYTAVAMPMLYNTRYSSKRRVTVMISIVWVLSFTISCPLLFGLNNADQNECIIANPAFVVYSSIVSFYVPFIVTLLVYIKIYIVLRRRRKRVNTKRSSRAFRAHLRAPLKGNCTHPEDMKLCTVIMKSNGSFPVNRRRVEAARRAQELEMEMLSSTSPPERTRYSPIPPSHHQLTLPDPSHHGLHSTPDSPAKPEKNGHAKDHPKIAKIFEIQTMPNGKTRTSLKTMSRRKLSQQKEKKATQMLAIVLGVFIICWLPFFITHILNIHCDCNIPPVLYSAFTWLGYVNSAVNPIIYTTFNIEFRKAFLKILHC
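Antagonism is scored as inhibition of an EC80 dopamine-evoked calcium signal in a force-coupled, tetracycline-inducible HEK293 T-REx D2 line, with compound present 180 s before agonist.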
D2 ag-1: HTS Assay for Allosteric Agonists of the Human D2 Dopamine Receptor: Primary Screen for Agonists. activation, % at 2 µM. D(2) dopamine receptor (Homo sapiens), P14416. hit rate 0.53% among 340,000. HEK293 T-REx D2 cells, calcium flux agonist mode;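 active means activation over 3 SD above normal in the single-dose calcium agonist read, cut at about 30% in these data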; further: 0% is about no effect
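Tetracycline-induced HEK293 Trex cells with D2 receptor force-coupled to calcium signaling, plated overnight at 30 C and loaded with no-wash calcium dye. Calcium flux read kinetically for 180 s after compound addition; responses flag agonists.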
D2 PAM-1: Beta-Arrestin HTS for Positive Allosteric Modulators of the Human D2 Dopamine Receptor: Potentiators; hit rate 0.23% among 360,000; potentiation, % (test concentration not listed); DiscoveRx D2 beta-arrestin cells, luminescence, 90 min; 100% = 57 uM dopamine signal; in the data active means potentiation above about 50%; inconclusive means mostly about 30% to 49%
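D2 cells co-treated with compound plus 50 nM dopamine (EC20) for 90 min at 37 deg C to detect potentiation. Beta-arrestin recruitment was read as enzyme-fragment luminescence after 1 h at ambient temperature. Full response was set by 57 uM dopamine.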
D2 ag-2: Beta-Arrestin HTS for Positive Allosteric Modulators of the Human D2 Dopamine Receptor: Agonists; D(2) dopamine receptor (Homo sapiens), P14416; DiscoveRx PathHunter D2 beta-arrestin, luminescence, 90 min; 100% = 57 uM dopamine signal; activation, % (concentration not given with the values); hit rate 0.084% among 360,000; in the data active means activation above about 40%; inconclusive means between about 15% and that limit
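DiscoveRx PathHunter D2 beta-arrestin cells (2,100/well) attached overnight, then compound-stimulated 90 min at 37 C in HBSS/10 mM HEPES/0.1% Tween-20 buffer; beta-galactosidase complementation read by luminescence after 1 h at ambient temperature. Dopamine 57 uM final (EC100) as control.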
D2 PAM-2: HTS Assay for Positive Allosteric Modulators of the Human D2 Dopamine Receptor: Primary Screen for Potentiators | D(2) dopamine receptor (Homo sapiens), P14416 | HEK293 T-REx D2, calcium flux, EC20 dopamine potentiation | potentiation, % at 10 µM | hit rate 0.34% among 340,000;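 active means potentiation over 3 SD above the plate norm, cut at about 30% in these data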; further: 0% is about no effect
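Primary screen. Calcium kinetics in induced HEK293 T-REx D2 cells: compound pre-addition 180 s, EC20 dopamine, 180 s more.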
An asterisk follows results filed as active; ? = inconclusive; / = no result given.

SMILES	D2 antagonist	D2 ag-1	D2 PAM-1	D2 ag-2	D2 PAM-2
S=C(Nc1ccc(Cl)cc1)c1nc2ccccc2s1	-6.5	-0.3	-17.5	-3.1	1.7
CN1/C(=C\C=C(/C#N)C(=O)Nc2ccc(Cl)cc2)C(C)(C)c2ccccc21	9.3	40.0*	-15.6	-2.4	-19.9
COc1ccc(CC(=O)NCCc2csc(-c3cccc(C)c3)n2)cc1	/	1.5	/	/	13.7
Cn1c(=O)c2c(nc(Oc3ccccc3Cl)n2Cc2ccc(C#N)cc2)n(C)c1=O	/	-0.7	/	/	1.8
Cc1ccc(S(=O)(=O)CC(=O)c2ccc(C)c([N+](=O)[O-])c2)cc1	78.8*	0.8	-8.1	2.3	0.0
O=C(Nc1cccc(F)c1)Nc1ccccn1	87.0*	-0.3	-10.4	-3.8	-23.1
CCCc1cc(=O)[nH]c(SCc2nc(-c3ccc(OCC)cc3)no2)n1	/	-0.6	/	/	-24.3
c1cnc2ccc(C(c3nnnn3C3CCCCC3)N3CCN(C4CCCCC4)CC3)cc2c1 (configuration not stated)	/	/	-4.5	-3.0	/
OC(COc1ccccc1F)CN1CCC(Cc2ccccc2)CC1 (configuration not stated)	64.8*	0.0	-1.9	-5.6	-9.9
CCOC(=O)c1sc(NC(NC(=O)c2ccco2)(C(=O)OC)C(F)(F)F)nc1C (configuration not stated)	33.8*	0.2	-8.0	-2.3	-0.4
COc1ccc(-c2cc(C(C)=O)c(C)n2CCC(=O)Nc2ccc(C)c(Cl)c2)cc1	/	-0.1	/	/	1.9
O=C(CC(NC(=O)c1ccccc1Cl)c1ccccc1)Nc1ccc2c(c1)OCO2 (configuration not stated)	/	/	-4.1	-3.5	/
COc1ccc(N(CC(=O)NCCc2ccc(OC)c(OC)c2)S(=O)(=O)c2c(C)noc2C)cc1	-11.7	1.1	-2.4	63.7*	-2.3
COc1ccc(/C=C/C(=O)Nc2ccccc2)cc1OC	30.2*	-8.8	-6.0	-3.3	-12.1
O=S(=O)(c1ccccc1)N1CCCN(S(=O)(=O)c2ccccc2)CC1	3.0	-0.4	-9.8	3.8	-4.2
c1ccc2c(c1)ncn2-c1cncnc1	/	/	-3.4	-3.8	/
Cc1ccc(NC(=O)CSc2ccc(-c3cccs3)nn2)cc1Cl	/	-0.3	/	/	4.1
CCOC(=O)C1=CN(Cc2ccc(OC)cc2)C=C(C(=O)OCC)C1c1cccs1	42.1*	0.6	0.8	2.5	-1.3
CN(C)S(=O)(=O)c1cccc(C(=O)NCCOC(=O)c2cc(F)c(F)cc2Cl)c1	34.2*	-0.4	-5.9	1.7	13.7
CC(C)CN(CC(C)C)S(=O)(=O)c1ccc(C(=O)Nc2sc3c(c2C(N)=O)CC(C)(C)NC3(C)C)cc1	/	-0.1	/	/	15.2
CCOCCCNC(=O)Cc1ccc(F)cc1	2.4	0.9	/	/	-7.6
CCn1c(=O)c2sccc2n2c(CCC(=O)Nc3ccc(OC)cc3OC)nnc12	/	-0.8	/	/	-1.4
Cc1cccc(N2C(=O)CS(=O)(=O)C23C(=O)N(C)c2ccccc23)c1 (configuration not stated)	/	0.8	/	/	0.1
COc1ccc(NC(=O)c2nc3nc(C)cc(C(F)F)n3n2)cc1OC	8.1	-0.2	-6.6	1.8	5.2
O=C(Nc1cccc(C(=O)OCc2cc(=O)n3nc(C4CC4)sc3n2)c1)c1ccc(F)cc1	/	2.7	/	/	3.7
CN(C)CC/C=C1\c2ccccc2Sc2ccc(Cl)cc21	84.8*	1.5	-24.9	-3.1	-29.1
COc1ccccc1NC(=O)C1=C(C)Nc2nc(SCc3ccccc3F)nn2C1c1cccs1 (configuration not stated)	/	/	/	/	4.6
O=C(COc1ccc(Br)cc1Cl)NC1CCN(Cc2ccccc2)CC1	67.0*	0.7	-23.3	-3.3	-20.5
CSc1ccc2c(c1)N(CCC1CCCCN1C)c1ccccc1S2 (configuration not stated)	98.1*	1.5	-30.7	-3.5	-28.6

Source: PubChem BioAssay (National Center for Advancing Translational Sciences (NCATS))
